High-throughput results (PubChem)
Hits are enriched below; roughly 1.3% of the tested compounds scored in any of these assays.
gsp antagonist = antagonists of gsp mutant (McCune-Albright syndrome) | gsp-mutant cells, cAMP HTRF, 30 min | Potency, µM (series often up to 76.9 µM), hits mostly inhibitors | 340,000 compounds, 0.4% hits | AID 624288; calls by dose curve; cell line not stated here;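 also: intracellular cAMP measured with PDE inhibitor Ro 20-1724 present during compound exposure; nearly all actives have a fitted effect of over 65% in size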
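Measurement of cellular cAMP by homogeneous time-resolved fluorescence following a 30 min compound exposure at 37C. The PDE inhibitor […] was present throughout; the assay buffer was DPBS with 0.05% BSA and 0.005% Tween 20.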
gsp agonist = activates gsp, the McCune-Albright syndrome mutation; gsp mutant cells, cAMP HTRF, 30 min; 340,000 compounds, 0.13% hits; Potency, µM (series often up to 76.9 µM), most hits filed as activators; active = well fitted activation curve with a large enough effect; inconclusive = small, poorly fitted or top-dose-only effect, or another doubt; inactive = no such curve, though single readings can be large or run the other way; cell line not stated here;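 also: phosphodiesterase inhibitor Ro 20-1724 added with compounds to block cAMP breakdown; nearly all actives have a fitted effect of over 60% in size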
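Cells stably selected in G418 were plated at 2000/well, grown 16-24 hr, then given compounds in DMSO with the PDE inhibitor […] (300 uM solution added) for 30 min at 37C; cAMP was read by HTRF.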
TSHR antagonist = human thyrotropin receptor antagonism; TSHR-expressing cells, TSH-stimulated cAMP HTRF, 2 h; hits give low values; activity change, negative = inhibition, % at 11.5 µM; 330,000 compounds, 0.2% hits;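 active = activity change below a set negative limit, meaning inhibition stronger than a set level, cut at about -70% in these data; inconclusive = activity change between two set negative limits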
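TSHR-expressing cells, 200/well, pre-treated with compound, then stimulated with EC80 TSH (4nM final) for 2 hours at 37 deg C. cAMP measured by competitive HTRF: anti-cAMP cryptate antibody in lysis buffer plus cAMP-d2, read after 30 minutes at room temperature.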
RXFP1 antag = blocks the human relaxin receptor RXFP1. 350,000 compounds, 0.59% hits. activity change, negative = inhibition, % at 57.5 µM. HEK293-RXFP1, relaxin-stimulated cAMP HTRF, 30 min; hits give low values. Q9HBX9;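 active = activity change of -60% or lower, but not beyond a set lower limit; inconclusive = change between -60% and -40%, or beyond the set limit; inactive = change above -40%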
Target sequence (Q9HBX9 whole entry, looked up): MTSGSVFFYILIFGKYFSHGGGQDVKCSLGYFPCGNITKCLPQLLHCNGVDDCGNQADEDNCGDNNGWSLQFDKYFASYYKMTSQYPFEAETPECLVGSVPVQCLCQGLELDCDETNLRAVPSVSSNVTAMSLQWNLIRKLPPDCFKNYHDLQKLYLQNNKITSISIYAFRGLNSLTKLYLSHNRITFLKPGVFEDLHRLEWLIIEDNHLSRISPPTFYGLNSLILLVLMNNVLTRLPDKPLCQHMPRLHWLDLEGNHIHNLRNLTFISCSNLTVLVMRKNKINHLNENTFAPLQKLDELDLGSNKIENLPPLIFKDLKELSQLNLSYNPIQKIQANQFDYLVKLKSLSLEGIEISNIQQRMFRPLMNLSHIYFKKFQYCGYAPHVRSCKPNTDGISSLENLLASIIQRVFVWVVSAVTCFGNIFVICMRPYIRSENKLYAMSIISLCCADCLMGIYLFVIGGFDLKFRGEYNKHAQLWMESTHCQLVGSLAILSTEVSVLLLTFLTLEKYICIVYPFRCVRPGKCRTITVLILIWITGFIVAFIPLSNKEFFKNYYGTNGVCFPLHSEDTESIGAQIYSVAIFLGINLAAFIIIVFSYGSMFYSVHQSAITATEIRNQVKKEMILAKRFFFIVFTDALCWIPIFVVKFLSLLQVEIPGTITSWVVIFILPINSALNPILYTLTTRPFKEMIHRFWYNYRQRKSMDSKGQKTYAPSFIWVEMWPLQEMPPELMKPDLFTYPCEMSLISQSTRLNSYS
RXFP1 agonist = RXFP1 (human) receptor agonism; HEK293T-RXFP1 cAMP TR-FRET, 30 min; response scale: percent of porcine relaxin response, buffer zero; Potency, µM (top dose mostly 57.5 µM), actives largely listed as activators; 370,000 compounds, 0.3% hits; AID 2676; active = well fitted activation curve with a large enough effect; inconclusive = small, poorly fitted or top-dose-only effect; also: nearly all actives have a fitted effect of over 60% in size
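HEK293T cells stably expressing RXFP1 were pretreated with the PDE4 inhibitor Ro 20174, exposed to compounds for 30 min at 37C, lysed, and cAMP was read by TR-FRET. Data normalized to buffer (basal) and 29 nM porcine relaxin (100%).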
Akt phos inh = inhibitors of Akt phosphorylation; activity change, % for hits at 50 µM; Neuro2A IGF-stimulated pAkt S473 HTRF, 20 min; hits give low values; 360,000 compounds, 0.32% hits; in the data active = activity change below about -80%; inconclusive = mostly about -51% to -80%
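Single-point screen (50 µM final compound) in Neuro2A cells stimulated 20 min with 6 nM IGF at 37 deg C. After lysis, Ser473-phosphorylated Akt read by HTRF (ex 330 nm, em 615/665 nm) as the 665/615 ratio.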
Large screens that a line does not name were inactive.

CN(C(=O)COC(=O)/C=C/c1cccs1)C1CCCCC1	RXFP1 antag -88 (no result: RXFP1 agonist)
COc1ccc(NC(=O)/C(Cl)=C(/Cl)S(=O)Cc2ccccc2)cn1 (stereo unspecified)	RXFP1 antag -72
Cc1cc(C=O)c(C)n1-c1ccc(Oc2ccc([N+](=O)[O-])cn2)cc1	none
Cc1ccc(C(=O)NCC(c2cccnc2)N2CCc3ccccc3C2)cc1C (stereo unspecified)	none (no result: gsp antagonist, gsp agonist, TSHR antagonist, Akt phos inh)
Cc1sccc1Br	none (no result: gsp antagonist, gsp agonist, TSHR antagonist, RXFP1 agonist, Akt phos inh)
O=C(CS(=O)(=O)c1ccc(Cl)cc1)Nc1nnc(-c2cccs2)o1	gsp agonist inconclusive, RXFP1 antag -75
Clc1cccc(Cl)c1C1Nc2cccc3cccc(c23)N1	TSHR antagonist -70.5, RXFP1 antag inconclusive
Cc1cccc2c1NC(=O)/C2=C\C(=O)c1cccs1	RXFP1 antag -92
O=C1C=CC(=O)N1CCCCCCCCCCN1C(=O)C=CC1=O	gsp antagonist 35.5µM (no result: TSHR antagonist, RXFP1 agonist)
O=C(CCc1ccccc1Cl)N1CCN(S(=O)(=O)c2ccccc2)CC1	gsp antagonist 10µM
Cc1ccc(NC(=O)c2nc(S(=O)(=O)Cc3ccc(F)cc3)ncc2Cl)cc1C	RXFP1 antag inconclusive (no result: gsp antagonist, gsp agonist, TSHR antagonist, Akt phos inh)
CCOC(=O)CNc1nc(Cl)nc(NC(C)(C)C)n1	none
Cc1c(S(=O)(=O)c2cccc(Cl)c2)nnn1-c1cccc(C(F)(F)F)c1	none (no result: gsp antagonist, gsp agonist, TSHR antagonist, RXFP1 antag, Akt phos inh)
Cc1ccc(OCC(=O)Nc2ccc(N3CCN(C(=O)c4ccco4)CC3)cc2)cc1C	gsp antagonist 45µM
Cc1ccc(S(=O)(=O)CCC(=O)NCCN2C(=O)S/C(=C\c3ccccc3)C2=O)cc1	gsp antagonist 50µM
CCOC(=O)C(CC)Sc1ccc2nnc(-c3cccnc3)n2n1 (stereo unspecified)	RXFP1 agonist 18µM
CCCn1nc([N+](=O)[O-])c(C(C#N)c2nc3ccccc3o2)c(Cl)c1=O (stereo unspecified)	gsp antagonist inconclusive, TSHR antagonist -76
COc1cc(CO)cc(-c2cc(CO)cc(OC)c2OC)c1OC	Akt phos inh -107%
CC(C)(C)n1nnnc1CN1CCN(C2CCCC2)CC1	Akt phos inh -103%
COc1ccccc1/C=C/C=N/n1c(-c2ccc(Cl)cc2)n[nH]c1=S	RXFP1 antag -62.8
CN(C)c1ccc(C(C#N)c2ccccc2)nn1 (stereo unspecified)	RXFP1 antag -69
CCOc1ccc(CCNC(=O)CCc2nnc3ccc(N4CCOCC4)nn23)cc1OCC	none
CCOC(=O)Cn1nnc(-c2ccccc2)n1	none
CCOC(=O)c1cc(-c2ccc(OC)cc2)n(CCC(=O)NCCc2ccccc2)c1C	RXFP1 antag -62 (no result: gsp antagonist, gsp agonist, TSHR antagonist, Akt phos inh)
O=C(NCCS(=O)(=O)N1CCN(Cc2ccccc2)CC1)c1ccc(F)cc1	none
CCC1=Nc2cc(C(=O)NCCCN3CCN(C)CC3)ccc2Sc2ccccc21	none
S=C(NCCCN1CCOCC1)N1CCN(c2nc(-c3ccc(Cl)cc3)cs2)CC1	gsp agonist inconclusive, RXFP1 antag inconclusive
CC(=O)Nc1ccc2c3c(cccc13)C(=O)N(c1ccccc1)C2=O	gsp agonist 35.5µM
O=C(c1ccc2c(c1)N(Cc1ccc(Cl)cc1)C(=O)c1ccccc1S2=O)N1CCOCC1 (stereo unspecified)	none (no result: gsp antagonist, gsp agonist, TSHR antagonist, RXFP1 antag, Akt phos inh)
C/C(=N\NC(=O)CCn1nnc2ccccc21)c1cccs1	none
Cc1nc2ccc([N+](=O)[O-])cc2c(=O)n1Cc1cccc(F)c1	gsp agonist 14.1µM
O=C(O)c1ccc(N2C(=O)c3cccc4c(C(=O)O)ccc(c34)C2=O)cc1	gsp agonist 20µM, RXFP1 agonist inconclusive
CC(=O)c1c(C)[nH]c(C(=O)COc2cc(C)ccc2C(C)C)c1C	gsp antagonist 11µM, TSHR antagonist inconclusive
OC1(c2ccccc2)CCN(Cc2ccccc2)CC1	none (no result: gsp antagonist)
CCCNC(=O)c1cnn2c(C(F)F)cc(-c3ccccc3)nc12	none (no result: gsp antagonist, gsp agonist, TSHR antagonist, RXFP1 antag, Akt phos inh)
COC(=O)[C@@H]1[C@@H](C#N)C2(c3ccccc3-c3ccccc32)N(c2ccc(Cl)cc2)N1C#N	RXFP1 antag -73
